Laboratory results published in PubChem BioAssay (NCI).
About 79,000 compounds went through this panel and 15% of them were active in at least one assay; those are over-represented in the sample as a whole. Values without a mark were called inactive. Active and inactive are the calls of the source. No stated cut-off is given here; in the data, active means growth inhibition above about 70%; inactive means the rest.

Assay: NCI Yeast Anticancer Drug Screen. Data for the sgs1 mgt1 strain (AID 161);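 further: 0% = growth of cultures given vehicle only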
Conditions: S. cerevisiae sgs1 mgt1 strain, at 50.0 µM, stronger effect = higher value
Method in brief: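 Percent growth inhibition was derived by comparing compound-exposed mutant yeast with vehicle-exposed cultures. The strain carries alterations in DNA damage repair.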

| Structure (SMILES) | growth inhibition |
| --- | --- |
| COC(=O)CCC(=O)c1ccc2c(c1)CC1(Cc3ccccc3C1)C2 | 15.3% |
| CCC[CH2][Sn]([CH2]CCC)([O]C(=O)c1cc(F)cc(F)c1)[O][Sn]([CH2]CCC)([CH2]CCC)[O]C(=O)c1cc(F)cc(F)c1 | 89.7% (active) |
| CCOC(=O)CSC(=S)Nc1ccc(Cl)cc1 | 87.5% (active) |
| CC1(C)CC(=O)C(C(c2ccc3c(c2)OCO3)N2CCOCC2)C(=O)C1 (stereo not given) | 99.3% (active) |
| COC(=O)c1c(C)cccc1C(=O)c1c(C)cc(C)cc1C | 91.8% (active) |
| C=C1C(=O)OC2CC3(C)CC(O)C(O)C(=C)C3CC12 (stereo not given) | 93.1% (active) |
| CCOC(=O)C1=C(N)N(S(=O)(=O)c2ccc(C)cc2)CCC(C(=O)OC)=C1 | 82% (active) |

Assay: NCI Yeast Anticancer Drug Screen. Data for the cln2 rad14 strain (AID 165);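 further: 0% = growth equal to vehicle treated cultures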
Conditions: S. cerevisiae cln2 rad14 strain, at 5.0 µM (retest, dose inferred, filed as 0.5), stronger effect = higher value
Method in brief: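 Yeast strain cln2 rad14, bearing defects in cell cycle control and DNA repair, serves as the test system; values reflect growth inhibition compared with vehicle.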

| Structure (SMILES) | growth inhibition |
| --- | --- |
| Cc1cc(O)c(C(=O)/C=C/c2cccnc2)c(=O)[nH]1 | 9% |
| Oc1ccccc1C(=NNc1ccccc1)c1ccccc1O | 49% |
| Cn1c(=S)c2[nH]c(SCCN3CCCCC3)nc2n(C)c1=O | 28% |
| Cc1cc(=O)n(-c2cc3cccccc-3n2)[nH]1 | -11% |
| CC(=O)OCC1OC(n2c(O)c(N=NC(N)=S)c3ccc([N+](=O)[O-])cc32)C(OC(C)=O)C1OC(C)=O (stereo not given) | -33% |
| COC(=O)NNc1c([N+](=O)[O-])cnn(-c2ccccc2)c1=O | 9% |
| CC(=O)N(C1=C(Cl)C(=O)c2ccccc2C1=O)c1ccc(F)cc1 | 13% |
| COC(=O)CC1c2cc(OC)c3cccc(OC)c3c2CCC1(C)C(=O)OC (stereo not given) | 91% (active) |
| CC[n+]1c(/C=C/c2ccc(N(C)C)cc2)ccc2ccccc21 | -5% |
| COc1ccc(SC2=C(N(C)C)C(=O)c3ccccc3C2=O)cc1 | 54% |
| C1=C(c2ccccc2)C(=Nc2ccccc2)SC1=Nc1ccccc1 | 33% |
| Cc1c(O)c(Br)c(Br)c(Br)c1Br | 93% (active) |
| CC1(C)OC(C(COC(=O)c2ccc([N+](=O)[O-])cc2)OS(=O)(=O)c2ccc([N+](=O)[O-])cc2)C(C(SCc2ccccc2)SCc2ccccc2)O1 (stereo not given) | -9% |
| Cc1cccc(Cc2ccc(Cl)cc2)c1O | -10% |
| C=C(CN(C)C)C(=O)c1ccccc1[N+](=O)[O-] | 99% (active) |
| CCCCN(CCCC)CC(O)c1cc(-c2ccc(Cl)cc2)nc2c(C)cccc12 (stereo not given) | -4% |
| O=C(Nc1ccc(Cl)cc1)NS(=O)(=O)c1c(-c2ccccc2)oc2ccccc2c1=O | 15% |
| Cc1cc(CN(Cc2ccccc2)Cc2nc3ccccc3[nH]2)c(O)c(CN(Cc2nc3ccccc3[nH]2)Cc2nc3ccccc3[nH]2)c1 | -5% |
| COC1=CC2=CCC3C(CCC4(C)C(C(C)=O)CCC34)C2(C)CC1 (stereo not given) | -2% |
| OC(C1CCCCN1)C1CC(c2ccccc2)Nc2c(Cl)cc(Cl)cc21 (stereo not given) | -4% |

| Structure (SMILES) | growth inhibition |
| --- | --- |
| CN(C)C1=C(Cl)C(=O)c2ccccc2C1=O | 11% |
| CCCCCNC(=O)C1C(=O)N(CCCCC)C(=O)/C1=N\N (stereo not given) | 1% |
| O=C(Nc1ccc(Cl)cc1)OCCOCCOC(=O)Nc1ccc(Cl)cc1 | 6% |
| CCCC(CC)c1c(O)c(O)c(C(CC)CCC)c(C(CC)CCC)c1C(CC)CCC (stereo not given) | 18% |
| Cc1ccc(NC(=S)SCc2ccc3c(c2)OCO3)cc1Cl | -7% |
| CN(C)CCCNc1ccc(O)c2c1C(=O)c1ccccc1C2=O | 32% |
| CC1=C(C(=O)Nc2ccc(Cl)c(Cl)c2)C(c2ccco2)C(C(=O)Nc2ccc(Cl)c(Cl)c2)=C(C)N1 | 24% |
| Cc1ccccc1NC(=O)CSC(N)=O | 5% |
| Cc1[nH]c2ccccc2c1C(C)CC(O)c1ccccc1 (stereo not given) | 11% |
| Cn1c(=O)ccc2cc(C(=O)c3ccccc3)ccc21 | 39% |
| c1ccc2c(c1)N=c1ccccc1=P21c2ccccc2Nc2ccccc21 | 85% (active) |
| Nc1[nH]cnc(=S)c1NC=O | -4% |
| COC(=O)CCC(=O)c1ccc2c(c1)CC1(Cc3ccccc3C1)C2 | 14% |
| CCC[CH2][Sn]([CH2]CCC)([O]C(=O)c1cc(F)cc(F)c1)[O][Sn]([CH2]CCC)([CH2]CCC)[O]C(=O)c1cc(F)cc(F)c1 | 30% |
| CCOC(=O)CSC(=S)Nc1ccc(Cl)cc1 | -5% |
| CC1(C)CC(=O)C(C(c2ccc3c(c2)OCO3)N2CCOCC2)C(=O)C1 (stereo not given) | -9% |
| COC(=O)c1c(C)cccc1C(=O)c1c(C)cc(C)cc1C | -26% |
| C=C1C(=O)OC2CC3(C)CC(O)C(O)C(=C)C3CC12 (stereo not given) | -2% |
| CCOC(=O)C1=C(N)N(S(=O)(=O)c2ccc(C)cc2)CCC(C(=O)OC)=C1 | 5% |

Same assay, conditions: S. cerevisiae cln2 rad14 strain, at 50.0 µM (retest, dose inferred, filed as 5.0), stronger effect = higher value

| Structure (SMILES) | growth inhibition |
| --- | --- |
| Cc1cc(O)c(C(=O)/C=C/c2cccnc2)c(=O)[nH]1 | 70% (active) |
| Oc1ccccc1C(=NNc1ccccc1)c1ccccc1O | 97% (active) |
| Cn1c(=S)c2[nH]c(SCCN3CCCCC3)nc2n(C)c1=O | 28% |
| Cc1cc(=O)n(-c2cc3cccccc-3n2)[nH]1 | 98% (active) |
| CC(=O)OCC1OC(n2c(O)c(N=NC(N)=S)c3ccc([N+](=O)[O-])cc32)C(OC(C)=O)C1OC(C)=O (stereo not given) | 23% |
| COC(=O)NNc1c([N+](=O)[O-])cnn(-c2ccccc2)c1=O | 32% |
| CC(=O)N(C1=C(Cl)C(=O)c2ccccc2C1=O)c1ccc(F)cc1 | 98% (active) |
| COC(=O)CC1c2cc(OC)c3cccc(OC)c3c2CCC1(C)C(=O)OC (stereo not given) | 90% (active) |
| CC[n+]1c(/C=C/c2ccc(N(C)C)cc2)ccc2ccccc21 | 98% (active) |
| COc1ccc(SC2=C(N(C)C)C(=O)c3ccccc3C2=O)cc1 | 79% (active) |
| C1=C(c2ccccc2)C(=Nc2ccccc2)SC1=Nc1ccccc1 | 99% (active) |
| Cc1c(O)c(Br)c(Br)c(Br)c1Br | 96% (active) |
| CC1(C)OC(C(COC(=O)c2ccc([N+](=O)[O-])cc2)OS(=O)(=O)c2ccc([N+](=O)[O-])cc2)C(C(SCc2ccccc2)SCc2ccccc2)O1 (stereo not given) | 92% (active) |
| Cc1cccc(Cc2ccc(Cl)cc2)c1O | 99% (active) |
| C=C(CN(C)C)C(=O)c1ccccc1[N+](=O)[O-] | 91% (active) |
| CCCCN(CCCC)CC(O)c1cc(-c2ccc(Cl)cc2)nc2c(C)cccc12 (stereo not given) | 91% (active) |
| O=C(Nc1ccc(Cl)cc1)NS(=O)(=O)c1c(-c2ccccc2)oc2ccccc2c1=O | 98% (active) |
| Cc1cc(CN(Cc2ccccc2)Cc2nc3ccccc3[nH]2)c(O)c(CN(Cc2nc3ccccc3[nH]2)Cc2nc3ccccc3[nH]2)c1 | 59% |
| COC1=CC2=CCC3C(CCC4(C)C(C(C)=O)CCC34)C2(C)CC1 (stereo not given) | 14% |
| OC(C1CCCCN1)C1CC(c2ccccc2)Nc2c(Cl)cc(Cl)cc21 (stereo not given) | 99% (active) |

| Structure (SMILES) | growth inhibition |
| --- | --- |
| CN(C)C1=C(Cl)C(=O)c2ccccc2C1=O | 60% |
| CCCCCNC(=O)C1C(=O)N(CCCCC)C(=O)/C1=N\N (stereo not given) | -3% |
| O=C(Nc1ccc(Cl)cc1)OCCOCCOC(=O)Nc1ccc(Cl)cc1 | 97% (active) |
| CCCC(CC)c1c(O)c(O)c(C(CC)CCC)c(C(CC)CCC)c1C(CC)CCC (stereo not given) | 72% (active) |
| Cc1ccc(NC(=S)SCc2ccc3c(c2)OCO3)cc1Cl | 97% (active) |
| CN(C)CCCNc1ccc(O)c2c1C(=O)c1ccccc1C2=O | 98% (active) |
| CC1=C(C(=O)Nc2ccc(Cl)c(Cl)c2)C(c2ccco2)C(C(=O)Nc2ccc(Cl)c(Cl)c2)=C(C)N1 | 24% |
| Cc1ccccc1NC(=O)CSC(N)=O | 6% |
| Cc1[nH]c2ccccc2c1C(C)CC(O)c1ccccc1 (stereo not given) | 29% |
| Cn1c(=O)ccc2cc(C(=O)c3ccccc3)ccc21 | 51% |
| c1ccc2c(c1)N=c1ccccc1=P21c2ccccc2Nc2ccccc21 | 99% (active) |
| Nc1[nH]cnc(=S)c1NC=O | -5% |
| COC(=O)CCC(=O)c1ccc2c(c1)CC1(Cc3ccccc3C1)C2 | 8% |
| CCC[CH2][Sn]([CH2]CCC)([O]C(=O)c1cc(F)cc(F)c1)[O][Sn]([CH2]CCC)([CH2]CCC)[O]C(=O)c1cc(F)cc(F)c1 | 88% (active) |
| CCOC(=O)CSC(=S)Nc1ccc(Cl)cc1 | 36% |
| CC1(C)CC(=O)C(C(c2ccc3c(c2)OCO3)N2CCOCC2)C(=O)C1 (stereo not given) | 3% |
| COC(=O)c1c(C)cccc1C(=O)c1c(C)cc(C)cc1C | 45% |
| C=C1C(=O)OC2CC3(C)CC(O)C(O)C(=C)C3CC12 (stereo not given) | 5% |
| CCOC(=O)C1=C(N)N(S(=O)(=O)c2ccc(C)cc2)CCC(C(=O)OC)=C1 | -6% |
